{
  "source": "PubChem BioAssay AID652104",
  "about": "(National Center for Advancing Translational Sciences (NCATS), 2013)",
  "note": "About 7,200 (1.8%) of roughly 410,000 compounds were called active. Another 7% or so got no clear call; they are omitted. Calls follow the shape of the dose curve; as a rule, active = well fitted activation curve with a large enough effect; inconclusive = small, poorly fitted or top-dose-only effect, or another doubt; inactive = no such curve, though single readings can be large or run the other way. The full list was thinned out, with actives kept by preference. Potency is read from the fitted curve at half-maximal effect.",
  "data": [
    {"test": "qHTS of TDP-43 Inhibitors; also: nearly all actives have a fitted effect of over 50% in size; as to growth rescue (activation): % of control where 0% means no effect", "settings": "TDP-43 expressing yeast growth rescue, BacTiter-Glo, 24 h; series mostly up to 46.1 µM; growth rescue (activation): at the top concentration", "how_it_was_run": "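Readout is BacTiter-Glo luminescence of cell growth, so inhibitors register as activators. TDP-43-expressing yeast at OD600=0.02 in galactose medium, after raffinose pregrowth to mid-log, were incubated with compound for 24 hr at 30 deg C.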", "values": [
      {"smiles": "Cc1ccc(C(=O)Oc2ccc(C(=S)N3CCOCC3)cc2)cc1", "growth rescue (activation)": "26% (inactive)"},
      {"smiles": "CCOC(=O)c1sc(NC(=O)/C=C/c2ccc(C(C)C)cc2)c(C(=O)OCC)c1C", "growth rescue (activation)": "-1.08% (inactive)"},
      {"smiles": "Cn1c(=O)c2c(nc(SCC(=O)Nc3ccc(F)cc3)n2Cc2ccc(Cl)cc2)n(C)c1=O", "growth rescue (activation)": "12.5% (inactive)"},
      {"smiles": "Cc1c(Br)ccc(NC(=O)COc2ccccc2C(N)=O)c1C", "growth rescue (activation)": "10.9% [at 9.22 µM] (inactive)"},
      {"smiles": "Cc1nc2ccc(S(=O)(=O)NC(C(=O)NCc3ccccc3Cl)C(C)C)cc2s1", "note": "(stereo unspecified)", "growth rescue (activation)": "23.9% (inactive)"},
      {"smiles": "COc1ccc(C(=O)NC2CCCc3c2cnn3-c2cccc(C)c2C)c(OC)n1", "note": "(stereo unspecified)", "Potency": "15.8 µM (active)"},
      {"smiles": "Cc1cccc(Nc2nc(-c3ccccc3)cs2)n1", "Potency": "14.1 µM (active)"},
      {"smiles": "Cc1ccc(-n2c3nc(=O)[nH]c(=O)c-3cc3c(Cl)cccc32)cc1", "Potency": "inactive"},
      {"smiles": "COc1ccccc1N1CCN(C2C(=O)c3ccccc3N2C(C)=O)CC1", "note": "(stereo unspecified)", "growth rescue (activation)": "25.8% (inactive)"},
      {"smiles": "CC(=O)Nc1cccc(-c2cc(NC(C)=O)c3ncc(-c4ccccc4)n3c2)c1", "growth rescue (activation)": "29.7% (inactive)"},
      {"smiles": "CCc1ccccc1NC(=O)c1sc2nc3c(cc2c1N)CN(Cc1ccccc1)CC3", "growth rescue (activation)": "21% (inactive)"},
      {"smiles": "CCOC(=O)C1CCCN(C(=O)Cn2ncc3c(C)n(Cc4ccc(F)cc4)c(C)c3c2=O)C1", "note": "(stereo unspecified)", "growth rescue (activation)": "14.2% (inactive)"},
      {"smiles": "Nc1nc(NCC2CCCO2)nc(Nc2ccccc2F)c1[N+](=O)[O-]", "note": "(stereo unspecified)", "growth rescue (activation)": "-0.227% (inactive)"},
      {"smiles": "COc1ccc(N2CCN(c3cc(C)nc4nncn34)CC2)cc1", "growth rescue (activation)": "4.9% (inactive)"},
      {"smiles": "Cc1ccc(-n2cnc3cc(C(=O)NCCC4=CCCCC4)ccc32)cc1Cl", "growth rescue (activation)": "7.7% (inactive)"},
      {"smiles": "Cc1cccc(-n2ncc(C(=O)N3CCC(C)CC3)c2C2CCN(C(=O)OC(C)(C)C)CC2)c1", "growth rescue (activation)": "-10.8% (inactive)"},
      {"smiles": "O=C(O)C1CCN(c2ccc([N+](=O)[O-])cc2[N+](=O)[O-])CC1", "growth rescue (activation)": "-6.44% (inactive)"},
      {"smiles": "COc1ccc(CC(=O)N/N=C/c2cc([N+](=O)[O-])cc(Br)c2O)cc1", "Potency": "6.31 µM (active)"},
      {"smiles": "O=C1OC(OC(=O)c2ccccc2Br)C(N2CCOCC2)=C1Cl", "note": "(stereo unspecified)", "growth rescue (activation)": "-2.62% (inactive)"},
      {"smiles": "O=[N+]([O-])c1ccc2oc(-c3cccc(O)c3)nc2c1", "Potency": "7.94 µM (active)"},
      {"smiles": "Cc1ccccc1NC(=O)c1c(NC(=O)c2ccccc2F)sc2c1CCC(C)C2", "note": "(stereo unspecified)", "growth rescue (activation)": "18.8% (inactive)"},
      {"smiles": "Cc1cc(NC(=O)CC(C)C)cc(-c2nc3ncccc3o2)c1O", "growth rescue (activation)": "23.5% (inactive)"},
      {"smiles": "Cc1ccccc1-n1c(SCC(=O)Nc2cccc3ccccc23)nc(O)cc1=O", "growth rescue (activation)": "1.32% (inactive)"},
      {"smiles": "COc1ccccc1CNCc1ccc(C(=O)O)s1", "growth rescue (activation)": "16.3% (inactive)"},
      {"smiles": "Cc1cccc(C(=O)N2c3nc(-c4ccco4)nn3C3(CCCCC3)[C@@H]3CCCC[C@@H]32)c1", "growth rescue (activation)": "14.2% (inactive)"},
      {"smiles": "O=S(=O)(NC1CC2CCC1C2)c1ccc(Cl)cc1", "note": "(stereo unspecified)", "Potency": "7.08 µM (active)"}
    ]}
  ]
}
